Out of some 350,000 compounds screened, about 2,100 (0.6%) were called active.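 The calls were made as follows: active = inhibition of the ligand-induced calcium signal above about 50% at the single tested concentration (limit read from the data); inactive = the rest.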 The list comes from a sample in which actives are over-represented; it also holds similar structures and randomly drawn compounds.
experiment: antagonists of CRF-BP/CRF-R2 complex, primary screen, cell-based, HEK293, calcium dye fluorescence, uHTS (AID 588475); conditions: CRF-induced calcium fluorescence, at 11.8 µM, stronger effect = higher value

SMILES | inhibition
O=C(COc1ccc2ccccc2c1)N1CCN(Cc2ccncc2)CC1 | -1.35% (inactive)
CCCCCn1c(=O)c(C(=O)Nc2c(C)n(C)n(-c3ccccc3)c2=O)c(O)c2ccccc21 | 56.7% (active)
CCCCn1c(=O)c(C(=O)Nc2ccccc2Cl)c(O)c2ccccc21 | -17.9% (inactive)
O=c1c2ccccc2nc(-c2ccc(Cl)cc2Cl)n1-c1ccncc1 | 13.6% (inactive)
CCCCCn1c(=O)c(C(=O)NCc2ccccc2)c(O)c2ccccc21 | 3.02% (inactive)
